# According to PubChem BioAssay (Tox21):
# A number with no mark means an inactive call. Results filed as inconclusive are left out. A call without a number means that no potency is given here. Activity calls are given as the source filed them. The call rests on the fitted dose curve; in most records, active means well fitted curve in the direction sought with a large enough effect in the repeat runs; inconclusive means weak or mixed curves; inactive means no such curve, though single readings can be large; an effect the other way counts as inactive or inconclusive.
# Key:
# [1] = A CellTox Green Cytotoxicity Assay to monitor cytotoxicity in HepG2 cells - 16 hour (AID 1224876); further: nearly all actives have a fitted effect of over 45% in size
# Method in brief: (§1)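 Read-out is fluorescence of a cyanine dye excluded from live cells that stains DNA of dead HepG2 cells, with signal proportional to cytotoxicity. Plates were read at 0, 8, 16, 24, 32 and 40 h after compound addition.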
# [2] = qHTS RealTime-Glo MT Cell Viability Assay in HepG2 cells - 32 hour (AID 1224877); further: nearly all actives have a fitted effect of over 55% in size
# Method in brief: (§2)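 Cell number in HepG2 cultures estimated from NanoLuc luminescence generated by metabolic reduction of a prosubstrate by living cells. The homogeneous, nonlytic format allowed repeated reads at 0, 8, 16, 24, 32 and 40 h of compound exposure.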
# [3] = A CellTox Green Cytotoxicity Assay to monitor cytotoxicity in HepG2 cells - 24 hour (AID 1224878); further: nearly all actives have a fitted effect of over 45% in size
# Method in brief: as §1
# [4] = A CellTox Green Cytotoxicity Assay to monitor cytotoxicity in HepG2 cells - 40 hour (AID 1224879); further: nearly all actives have a fitted effect of over 40% in size
# Method in brief: as §1
# [5] = A CellTox Green Cytotoxicity Assay to monitor cytotoxicity in HEK293 cells - 32 hour (AID 1224881); further: nearly all actives have a fitted effect of over 40% in size; further: potency means the concentration at half of the fitted maximal effect
# Method in brief: (§3)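 Nonlytic real-time cytotoxicity: HEK293 + CellTox Green reagent plated, 5 h preincubation, pintool compound addition (23 nL in DMSO), 37 C for 40 h, fluorescence measured at successive time points.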
# [6] = A CellTox Green Cytotoxicity Assay to monitor cytotoxicity in HepG2 cells - 0 hour (AID 1224882); further: nearly all actives have a fitted effect of over 35% in size
# Method in brief: as §1
# [7] = A CellTox Green Cytotoxicity Assay to monitor cytotoxicity in HepG2 cells - 32 hour (AID 1224883); further: nearly all actives have a fitted effect of over 50% in size
# Method in brief: as §1
# [8] = A CellTox Green Cytotoxicity Assay to monitor cytotoxicity in HEK293 cells - 8 hour (AID 1224884); further: nearly all actives have a fitted effect of over 35% in size
# Method in brief: as §3
# [9] = qHTS RealTime-Glo MT Cell Viability Assay in HepG2 cells - 16 hour (AID 1224885); further: nearly all actives have a fitted effect of over 50% in size
# Method in brief: as §2
# [10] = qHTS RealTime-Glo MT Cell Viability Assay in HEK293 cells - 0 hour (AID 1224880); further: top concentration of the series differs between compounds; nearly all actives have a fitted effect of over 45% in size
# Method in brief: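 Cells were seeded together with NanoLuc luciferase and a prosubstrate that viable cells reduce to a luciferase substrate. After a 5 h incubation at 37 C/5% CO2, compounds were added and luminescence was measured repeatedly during 40 h of treatment.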
structure (smiles),measurement,setting,value
CCCC(=O)OCCC(C)CCC=C(C)C (stereo not given),Potency,[1],inactive
same,outcome,[2],inactive
same,Potency,[3],inactive
same,Potency,[4],inactive
same,Potency,[5],inactive
same,Potency,[6],inactive
same,Potency,[7],inactive
same,Potency,[8],inactive
same,outcome,[9],inactive
O=[N+]([O-])c1c(Cl)cc(Cl)cc1Cl,Potency,[1],inactive
same,outcome,[2],inactive
same,Potency,[3],inactive
same,Potency,[4],inactive
same,Potency,[10],inactive
same,Potency,[7],inactive
same,Potency,[8],inactive
same,outcome,[9],inactive
O=C1CCC(=O)N1Cl,Potency,[1],inactive
same,outcome,[2],inactive
same,Potency,[3],inactive
same,Potency,[4],inactive
same,Potency,[10],inactive
same,Potency,[5],inactive
same,Potency,[7],inactive
same,Potency,[8],inactive
same,outcome,[9],inactive
CC(=O)OC1CCCCC1C(C)(C)C (stereo not given),Potency,[1],inactive
same,outcome,[2],inactive
same,Potency,[3],inactive
same,Potency,[4],inactive
same,Potency,[5],inactive
same,Potency,[6],inactive
same,Potency,[7],inactive
same,Potency,[8],inactive
same,outcome,[9],inactive
COC(=O)CCCCC(CCSS/C(CCO)=C(\C)N(C=O)Cc1cnc(C)nc1N)SC(C)=O (stereo not given),Potency,[1],inactive
same,outcome,[2],inactive
same,Potency,[3],inactive
same,Potency,[4],inactive
same,Potency,[5],inactive
same,Potency,[6],inactive
same,Potency,[7],inactive
same,Potency,[8],inactive
same,outcome,[9],inactive
CCC(C)C(=O)OCCc1ccccc1 (stereo not given),Potency,[1],inactive
same,outcome,[2],inactive
same,Potency,[3],inactive
same,Potency,[4],inactive
same,Potency,[10],inactive
same,Potency,[6],inactive
same,Potency,[7],inactive
same,Potency,[8],inactive
same,outcome,[9],inactive
Cc1ncc([N+](=O)[O-])n1CC(C)O (stereo not given),Potency,[1],inactive
same,outcome,[2],inactive
same,Potency,[3],inactive
same,Potency,[4],inactive
same,Potency,[10],inactive
same,Potency,[5],inactive
same,Potency,[7],inactive
same,Potency,[8],inactive
same,outcome,[9],inactive
C=CC(=O)OCC1CCCO1 (stereo not given),Potency,[1],inactive
same,outcome,[2],inactive
same,Potency,[3],inactive
same,Potency,[4],inactive
same,Potency,[5],inactive
same,Potency,[6],inactive
same,Potency,[7],inactive
same,Potency,[8],inactive
same,outcome,[9],inactive
CCCC(CC)c1ccccc1 (stereo not given),Potency,[1],inactive
same,outcome,[2],inactive
same,Potency,[3],inactive
same,Potency,[4],inactive
same,Potency,[5],inactive
same,Potency,[6],inactive
same,Potency,[7],inactive
same,Potency,[8],inactive
same,outcome,[9],inactive
CC(C)=CCC/C(C)=C/COC=O,Potency,[1],inactive
same,outcome,[2],inactive
same,Potency,[3],inactive
same,Potency,[4],inactive
same,Potency,[5],inactive
same,Potency,[6],inactive
same,Potency,[7],inactive
same,Potency,[8],inactive
same,outcome,[9],inactive
CC(=O)Nc1ccc(OC(=O)c2ccccc2OC(C)=O)cc1,Potency,[1],inactive
same,outcome,[2],inactive
same,Potency,[3],inactive
same,Potency,[4],inactive
same,Potency,[10],inactive
same,Potency,[6],inactive
same,Potency,[7],inactive
same,Potency,[8],inactive
same,outcome,[9],inactive
COC(=O)c1cc(Cl)cc(Cl)c1,Potency,[1],inactive
same,outcome,[2],inactive
same,Potency,[3],inactive
same,Potency,[4],inactive
same,Potency,[10],inactive
same,Potency,[5],inactive
same,Potency,[7],inactive
same,Potency,[8],inactive
same,outcome,[9],inactive
C=CCN1C[C@H](C(=O)N(CCCN(C)C)C(=O)NCC)C[C@@H]2c3cccc4[nH]cc(c34)C[C@H]21,Potency,[1],inactive
same,outcome,[2],inactive
same,Potency,[3],inactive
same,Potency,[4],inactive
same,Potency,[10],inactive
same,Potency,[5],inactive
same,Potency,[7],inactive
same,Potency,[8],inactive
same,outcome,[9],inactive
C[Si]1(C)O[Si](C)(C)O[Si](C)(C)O[Si](C)(C)O[Si](C)(C)O1,Potency,[1],inactive
same,outcome,[2],inactive
same,Potency,[3],inactive
same,Potency,[4],inactive
same,Potency,[5],inactive
same,Potency,[6],inactive
same,Potency,[7],inactive
same,Potency,[8],inactive
same,outcome,[9],inactive
C/C(=C1\CCOC(=O)S1)N(C=O)Cc1cnc(C)nc1N,Potency,[1],inactive
same,outcome,[2],inactive
same,Potency,[3],inactive
same,Potency,[4],inactive
same,Potency,[5],inactive
same,Potency,[6],inactive
same,Potency,[7],inactive
same,Potency,[8],inactive
same,outcome,[9],inactive
CCCCCCCCCCCCCBr,Potency,[1],inactive
same,outcome,[2],inactive
same,Potency,[3],inactive
same,Potency,[4],inactive
same,Potency,[5],inactive
same,Potency,[6],inactive
same,Potency,[7],inactive
same,Potency,[8],inactive
same,outcome,[9],inactive
CCCCCc1cccc(=O)o1,Potency,[1],inactive
same,outcome,[2],inactive
same,Potency,[3],inactive
same,Potency,[4],inactive
same,Potency,[10],inactive
same,Potency,[5],inactive
same,Potency,[7],inactive
same,Potency,[8],inactive
same,outcome,[9],inactive
CC(CO)(CO)CO,Potency,[1],inactive
same,outcome,[2],inactive
same,Potency,[3],inactive
same,Potency,[4],inactive
same,Potency,[5],inactive
same,Potency,[6],inactive
same,Potency,[7],inactive
same,Potency,[8],inactive
same,outcome,[9],inactive
[O]=[Mo](=[O])=[O],cytotoxicity increase,[1],-8.07% [at 15.8 µM]
same,"activity change, negative = cytotoxic",[2],0.396% [at 15.8 µM]
same,cytotoxicity,[3],-10.8% [at 15.8 µM]
same,cytotoxicity increase,[4],-15% [at 15.8 µM]
same,cytotoxicity increase,[5],-39.2% [at 15.8 µM]
same,cytotoxicity,[6],-4.74% [at 15.8 µM]
same,cytotoxicity increase,[7],-13.6% [at 15.8 µM]
same,cytotoxicity increase,[8],-27.3% [at 15.8 µM]
same,"activity change, negative = cytotoxic",[9],6.22% [at 15.8 µM]
CO[Si](CCCn1c(=O)n(CCC[Si](OC)(OC)OC)c(=O)n(CCC[Si](OC)(OC)OC)c1=O)(OC)OC,Potency,[1],inactive
same,outcome,[2],inactive
same,Potency,[3],inactive
same,Potency,[4],inactive
same,Potency,[5],inactive
same,Potency,[6],inactive
same,Potency,[7],inactive
same,Potency,[8],inactive
same,outcome,[9],inactive
Cc1ccc(C(C)NC(=O)[C@@H](NC(=O)OC(C)C)C(C)C)cc1 (stereo not given in full),Potency,[1],inactive
same,outcome,[2],inactive
same,Potency,[3],inactive
same,Potency,[4],inactive
same,Potency,[10],inactive
same,Potency,[5],inactive
same,Potency,[7],inactive
same,Potency,[8],inactive
same,outcome,[9],inactive
CCCCC1CCC(O)CC1 (stereo not given),Potency,[1],inactive
same,outcome,[2],inactive
same,Potency,[3],inactive
same,Potency,[4],inactive
same,Potency,[10],inactive
same,Potency,[5],inactive
same,Potency,[7],inactive
same,Potency,[8],inactive
same,outcome,[9],inactive
Cc1ccccc1C(N)=O,Potency,[1],inactive
same,outcome,[2],inactive
same,Potency,[3],inactive
same,Potency,[4],inactive
same,Potency,[10],inactive
same,Potency,[5],inactive
same,Potency,[7],inactive
same,Potency,[8],inactive
same,outcome,[9],inactive
c1ccc2c(CC3=NCCN3)cccc2c1,Potency,[1],inactive
same,outcome,[2],inactive
same,Potency,[3],inactive
same,Potency,[4],inactive
same,Potency,[5],inactive
same,Potency,[6],inactive
same,Potency,[7],inactive
same,Potency,[8],inactive
same,outcome,[9],inactive
CC(O)CC(C)O (stereo not given),Potency,[1],inactive
same,Potency,[3],inactive
same,Potency,[4],inactive
same,Potency,[10],inactive
same,Potency,[5],inactive
same,Potency,[6],inactive
same,Potency,[7],inactive
same,Potency,[8],inactive
same,outcome,[9],inactive
CC(=O)O[C@@H]1CC2CCC1(C)C2(C)C (stereo not given in full),Potency,[1],inactive
same,Potency,[3],inactive
same,Potency,[4],inactive
same,Potency,[10],inactive
same,Potency,[5],inactive
same,Potency,[6],inactive
same,Potency,[7],inactive
same,Potency,[8],inactive
same,outcome,[9],inactive
C=C(C)[C@@H]1CC=C(C)C(=O)C1,Potency,[1],inactive
same,Potency,[3],inactive
same,Potency,[4],inactive
same,Potency,[10],inactive
same,Potency,[5],inactive
same,Potency,[6],inactive
same,Potency,[7],inactive
same,Potency,[8],inactive
same,outcome,[9],inactive
O=C1OCCO1,Potency,[1],inactive
same,outcome,[2],inactive
same,Potency,[3],inactive
same,Potency,[4],inactive
same,Potency,[5],366 nM (active)
same,Potency,[7],inactive
same,Potency,[8],inactive
same,outcome,[9],inactive
